# Measured values from PubChem BioAssay AID624252 (National Center for Advancing Translational Sciences (NCATS), 2012).
# The list shows a part of the results. Results filed as inconclusive are left out. The source made the active and inactive calls. The call rests on the fitted dose curve; in most records, active means well fitted cell-killing curve with a large enough effect; inconclusive means small, poorly fitted or top-dose-only effect; inactive means flat fitted curve, though single readings scatter.
# Experiment: qHTS screen for small molecules that inhibit ELG1-dependent DNA repair: Hit Confirmation with Unstimulated Viability Assay;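 further: compound exposure lasted 16 hours before reading; nearly all actives have a fitted effect of over 55% in size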
# Conditions: cell viability counter-screen, luminescence
# Text: Cancer cells divide rapidly compared to normal cells in the body. During cell division, cancer cells need to duplicate their genome by DNA replication. The failure of genome duplication leads to cancer cells' death. Therefore, inhibitors of DNA replication could specifically kill cancer cells. Based on this concept, many chemotherapeutic agents were developed and have been used to treat cancer patients. However, there are a limited number of agents available in the clinical setting, and some of those that do exist have low efficacy and severe side effects. Therefore, if we can find the compounds that effectively block DNA replication either by directly damaging DNA or by inhibiting other cellular mechanisms, the options for cancer treatment will be broadened. With this in mind, we developed a quantitative high-throughput ELG1-luciferase reporter gene assay. Small molecules that specifically block ELG1 function in response to DNA damage can be identified by monitoring the suppression of luciferase activity. Since ELG1 defines a pathway for repairing DNA damage, agents blocking ELG1 function can be used to sensitize cancer cells to chemotherapeutic agents whose mechanism of action involves the induction of DNA damage.
# NIH Molecular Libraries Probe Production Network [MLPCN]
# NIH Chemical Genomics Center [NCGC]
# Assay Provider: Kyungjae Myung, NHGRI, NIH
# For genotoxicity screening, 2,000 cells in 4 uL/well were dispensed into white, solid-bottom 1536-well plates using a solenoid-based dispenser. 23 nL compound or DMSO vehicle were added by a pin tool, the plates were incubated 16 hr at 37 °C and 5% CO2. 5 ul ONE-Glo (Promega) was then added to each plate and following a 30 min incubation at room temperature, luciferase activity was quantified on a ViewLux CCD-based plate reader.
# Potency means the concentration at half of the fitted maximal effect.
row,Structure (SMILES),Potency
1,C[C@@]12CC[C@H]3[C@@H](CC[C@]4(O)C[C@H](O)CC[C@@]34C=O)[C@]1(O)CC[C@@H]2C1=CC(=O)OC1,0.425 µM (active)
2,COC1CC(OC2CC[C@@]3(C=O)C4CC[C@]5(C)C(C6=CC(=O)OC6)CC[C@@]5(O)C4CC[C@]3(O)C2)OC(C)C1O (stereo partly drawn),0.199 µM (active)
3,CC(=O)[O][Sn]([c]1ccccc1)([c]1ccccc1)[c]1ccccc1,1.41 µM (active)
